# Bioassay records: PubChem, Broad Institute
# SUMO Mot1 rescue: blocks SUMOylation pathway, rescuing yeast Mot1-301 growth | S. cerevisiae Mot1-301 growth rescue, ATP luminescence, 38.5C; percent above DMSO median, 100 means doubled | 320,000 tested, 1% active | growth rescue, % at 18.8 µM;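 active means every valid replicate shows activation above 250% relative to neutral control wells; inactive means the rest, any valid replicate at or below 250%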;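 further: OY570 slx delta 5 strain wells were the positive control but not used for scaling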
# CASP6 VEID inh: inhibitors of human caspase-6 | P55212 | purified caspase-6, Z-VEID-R110 cleavage fluorescence | inhibition, % at 12.5 µM | 350,000 tested, 0.53% active | AID 686996;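 active means mean inhibition across replicates at least about 35%, with every replicate also reaching that limit, limit read from the data; inconclusive means only one of the two criteria met; inactive means neither criterion met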;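 further: 0% = median of neutral control wells and 100% = no fluorescence left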
# NSD2 HMT inh: NSD2 (human) methyltransferase inhibition; O96028; NSD2 peptide methylation, AlphaScreen, 120 min; inhibition, % at 12.5 µM; 310,000 tested, 0.54% active; in the data active means inhibition above about 50%
# Glyco luc inh: N-linked glycosylation inhibition; AID 588692; 360,000 tested, 0.23% active; D54 ERlucT glycosylation luciferase reporter, 24 h; percent of 100 nM tunicamycin response; reporter increase, % at 12.5 µM;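 active means mean luciferase reporter signal, scaled so untreated is 0 and the glycosylation-blocking control 100, at or above a set limit in every replicate; inconclusive means mean reaches the limit but not every replicate does; inactive means mean below the limit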;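 further: luciferase carries N-glycosylation sites so blocking glycosylation raises the light; 0% = median of neutral control wells and 100% = median of 100 nM tunicamycin wells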
# ALR inh: inhibitors of human sulfhydryl oxidase ALR; inhibition, % (concentration not given with the values); purified ALR, DTT oxidation, H2O2 HRP-luminol luminescence; 290,000 tested, 3.8% active; AID 485317; P55789;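 active means mean replicate inhibition above about 79%, with every replicate also reaching it, limit read from the data; inconclusive means only one of the two criteria met; inactive means mean below limit and not every replicate reaching it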
# CDK5 inh: CDK5/p35 (human) kinase inhibition | 330,000 tested, 0.01% active | inhibition, % at 10 µM | AID 488839 | Q00535+Q15078 | Recombinant CDK5/p35, ADP-Glo luminescence, 60 min;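 active means highest replicate inhibition of at least 50% and at least 75% of replicates reaching 50%; inconclusive means only one of the two criteria met; inactive means both criteria failed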;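 further: plate controls were DMSO neutral control for no effect and GW8510 at 10 µM for full effect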
# Target sequence (Q00535 whole entry, looked up): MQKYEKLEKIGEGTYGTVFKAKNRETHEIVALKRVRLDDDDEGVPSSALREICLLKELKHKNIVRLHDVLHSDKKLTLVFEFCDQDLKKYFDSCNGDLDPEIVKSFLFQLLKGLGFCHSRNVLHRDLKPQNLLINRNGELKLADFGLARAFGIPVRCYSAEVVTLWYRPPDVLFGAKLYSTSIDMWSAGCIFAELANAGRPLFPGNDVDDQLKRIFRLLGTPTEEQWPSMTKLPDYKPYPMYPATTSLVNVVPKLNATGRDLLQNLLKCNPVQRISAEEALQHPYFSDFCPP
# Target sequence (Q15078 whole entry, looked up): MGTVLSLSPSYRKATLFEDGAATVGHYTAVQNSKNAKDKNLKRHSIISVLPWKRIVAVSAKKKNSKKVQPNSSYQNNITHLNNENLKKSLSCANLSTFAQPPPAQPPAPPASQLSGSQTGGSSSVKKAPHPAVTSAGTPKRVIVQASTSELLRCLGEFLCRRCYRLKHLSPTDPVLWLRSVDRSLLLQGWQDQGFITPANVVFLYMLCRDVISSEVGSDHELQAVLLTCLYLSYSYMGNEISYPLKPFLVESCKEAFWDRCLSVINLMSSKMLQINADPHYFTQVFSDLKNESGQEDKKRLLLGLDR
# * = called active by the depositor; ? = inconclusive; nt = no result given; ! = not active in a repeat. An excerpt weighted towards active compounds, which were near 3.9% of everything screened.
SMILES,SUMO Mot1 rescue,CASP6 VEID inh,NSD2 HMT inh,Glyco luc inh,ALR inh,CDK5 inh
CCC1C/C(=C\c2cc(OC)c(OC)cc2OC)C(=O)/C(=C/c2cc(OC)c(OC)cc2OC)C1 (centres undefined),3,nt,3,-13,-16,-1
COC(=O)C1CCN(C(=O)c2cc(-c3ccco3)nc3ccccc23)CC1,4,58*,4,-1,2,1
COCCn1cnnc1SCC(=O)Nc1ccc(N2CCCCC2)cc1,15,-3,0,0,95*,1
Oc1ccc(-c2nnc(Nc3cccc(O)c3)c3ccccc23)cc1,35,5,-194,2,98*,-1
O=C(CCl)NC(Cc1c[nH]c2ccc(OCc3ccccc3)cc12)C(=O)O (centres undefined),6,36*,15,1,5,-1
Cc1csc(SCC(=O)Nc2oc(C)c3c(C)n[nH]c(=O)c23)n1,11,2,-2,2,25,0
Cc1ccc(NC2=CC(=O)CC(C)(C)C2)cc1F,652,-3,-2,0,-7,0
C[C@H](CO)N1C[C@H](C)[C@H](CN(C)C(=O)Nc2ccc(C(F)(F)F)cc2)Oc2c(NS(=O)(=O)c3ccc(F)cc3)cccc2C1=O,nt,1,nt,nt,nt,nt
COc1cccc(OCC(O)CN2CCN(c3ccccc3)CC2)c1 (centres undefined),-7,-7,2,4,96*!,0
Cc1ccc(NC(=O)CN2C(=O)NC(C)(c3ccc(Cl)cc3)C2=O)cc1 (centres undefined),-6,4,2,10,0,-3
O=C(NN1C(=O)/C(=C/C=C/c2ccco2)SC1=S)c1ccncc1,-3,76*,nt,0,22,nt
COc1ccccc1CNc1cc(C)ccc1C,-1,19,nt,2,83*,-15
COCC#Cc1ccc2c(c1)O[C@@H](CN(C)C)[C@H](C)CN([C@@H](C)CO)S2(=O)=O,nt,2,nt,nt,nt,nt
CC=Cc1ccc2n(c1=O)C[C@H]1[C@H](CO)[C@@H](C(=O)NCc3ccccn3)[C@@H]2N1CCC (mixture of isomers),nt,0,nt,nt,nt,nt
COc1ccc(CCSc2nnc(C3CCCCC3)n2N)cc1,103,nt,0,8,96*,-3
COc1ccc(NC2CCCN(C(=O)c3ccc(C)c(N4CCNC4=O)c3)C2)cc1 (centres undefined),3,-3,6,2,98*,-1
COc1cccc(NC(=O)CN2CCSc3ccccc32)c1,-4,2,5,-3,100*,0
Cc1nc2ccc(-c3nc4cc(N)ccc4o3)cc2[nH]1,-12,nt,-1,-12,98*,1
COc1ccc(OCC(=O)N/N=C/c2ccsc2)cc1,25,nt,-2,1,nt,-3
COc1ccc(/C=C2/C(=O)ON=C2c2ccccc2)cc1OC,12,nt,8,9,23,0
Cc1cc(C(=O)Nc2ccccc2C(=O)O)oc1C,-2,4,-3,2,98*,0
COc1ccc(-c2cc(C(F)(F)F)nc(S(C)(=O)=O)n2)cc1,589*,nt,nt,-4,nt,0
S=c1[nH]cc(-c2ccccc2)n1-c1ccccc1Cl,-8,nt,-1,1,90*,2
O=C(C[C@@H]1CC[C@H]2[C@@H](COC[C@H](O)CN2Cc2ccccc2)O1)N[C@H]1CCN(Cc2ccccc2)C1,nt,-1,nt,nt,nt,nt
CCN(CC)c1ccc(NC(=O)CCCCCN2C(=O)c3ccccc3C2=O)cc1,3,nt,2,0,99*,0
SMILES,SUMO Mot1 rescue,CASP6 VEID inh,NSD2 HMT inh,Glyco luc inh,ALR inh,CDK5 inh
CCNC(=O)C[C@H]1C=C[C@H](NS(=O)(=O)c2ccc(F)cc2)[C@H](CO)O1,nt,-1,nt,nt,nt,nt
CC(C)Nc1nc(NC(C)C)nc(N(C)N)n1,1,nt,1,0,1,0
CCOC(=O)N1CCc2cc(OC)c(OC)c3c2c1cc1cc(OC)c(OC)cc13,nt,19,12,26*,nt,-2
Cc1ccc(-n2nc3cc(C)c(N)cc3n2)cc1,-18,nt,-1,-10,-7,3
COc1ccc(N2CCN(C(=O)c3ccccc3N(C)S(=O)(=O)c3ccccc3)CC2)cc1,-17,0,5,-4,90*,-3
O=C(Nc1ccc2[nH]c(=S)sc2c1)c1ccccc1,-9,nt,0,4,99*,4
Cc1ccc(S(=O)(=O)Nc2ccc(N3CCOCC3)cc2)cc1,41,nt,1,1,-1,1
Cc1onc(NC(=O)NC(=O)c2c(Cl)cccc2Cl)c1Br,-20,-1,10,3,-9,0
S=c1[nH]nc(-c2ccco2)n1-c1ccc(Cl)cc1,3,-3,-3,1,59,2
NC(=S)N/N=C/c1c[nH]c2ccccc12,1,-2,5,-1,99*,1
COc1ccc(OC)c(S(=O)(=O)Nc2ccc(F)cc2)c1,57,0,11,0,-5,0
CCn1c(/C=C/c2ccccc2C)nc2ccccc2c1=O,24,-16,1,2,2,0
CCCc1cc(=O)oc2c3c(cc(OCC(=O)N[C@@H](C)C(=O)O)c12)OC(C)(C)CC3,0,0,-3,0,-2,0
Cc1[nH][nH]c(=O)c1C(c1ccc(-c2cccc(Cl)c2)o1)c1c(C)[nH][nH]c1=O,-16,nt,nt,16,1,-2
O=C(Nc1c(Cl)ccc2nsnc12)c1ccc([N+](=O)[O-])o1,11,15,11,46*,-17,1
O=C(CSCCc1ccccn1)Nc1ccc(Br)cn1,39,nt,0,-2,99*,0
O=C(C[C@@H]1CC[C@H](NC(=O)c2ccccc2)[C@H](CO)O1)NCc1ccc(Oc2ccccc2)cc1,nt,1,nt,nt,nt,nt
COC(=O)[C@H]1[C@H](CO)[C@H]2Cn3c(cccc3=O)[C@H]2N1CC1CCCC1,nt,0,nt,nt,nt,nt
O=C(CCN1CCCO1)N1CCCC(N2CCN(c3ccccc3F)CC2)C1 (centres undefined),-5,-10,-4,-1,-10,-7
O=S(=O)(N[C@@H]1CC[C@@H](CCn2cc(C3CC3)nn2)O[C@H]1CO)c1ccc(F)cc1,nt,-1,nt,nt,nt,nt
O=C(NC(=S)Nc1cccc(F)c1)c1cccc([N+](=O)[O-])c1,-28,0,6,3,33,1
COC(=O)c1ccc(N2C(=O)CC(SCC(=O)Nc3ccc(OC)cc3)C2=O)cc1 (centres undefined),63,0,19,-3,nt,-1
CC(C)C#Cc1ccc2c(c1)O[C@@H](CN(C)Cc1cncnc1)[C@@H](C)CN([C@H](C)CO)S2(=O)=O,nt,1,nt,nt,nt,nt
